MLL AF4-AF9 inh = inhibitors of AF4 peptide binding to AF9, primary screen, biochemical, AlphaScreen, biotin-AF4 peptide, FLAG-AF9, single point | inhibition, % at 10 µM | hit rate 0.47% among 350,000 | AID 651704, 2012;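 active = every replicate reaching a set inhibition limit, whatever the replicate mean, cut at about 25% in these data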;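 also: 0% = plate neutral control median and 100% = total signal loss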
Glyco luc inh = increase of ERlucT glycosylation luciferase signal, primary screen, N-linked glycosylation inhibitor project, D54 ERlucT cells, luminescence, set 2; hit rate 0.23% among 360,000; D54 ERlucT glycosylation luciferase reporter, 24 h; percent of 100 nM tunicamycin response; reporter increase, % at 12.5 µM;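 active = mean luciferase reporter signal, scaled so untreated is 0 and the glycosylation-blocking control 100, at or above a set limit in every replicate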;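 also: luciferase carries N-glycosylation sites so blocking glycosylation raises the light; 0% = median of neutral control wells and 100% = median of 100 nM tunicamycin wells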
RAD54 branch = inhibitors of human RAD54 branch migration, primary screen, biochemical, fluorescence, single point; hit rate 0.14% among 360,000; DNA repair and recombination protein RAD54-like (Homo sapiens), Q92698; AID 602329, 2012; RAD54 Holliday junction branch migration, FAM/BHQ fluorescence; inhibition, % at 10.4 µM;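 active = mean normalized replicate activity at least 40 and at least half of replicates scoring 40 or more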;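 also: 0% = median of neutral control wells and 100% = median of positive control wells; inhibitors cause a drop in the FAM fluorescence signal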
Target sequence (Q92698 whole entry, looked up): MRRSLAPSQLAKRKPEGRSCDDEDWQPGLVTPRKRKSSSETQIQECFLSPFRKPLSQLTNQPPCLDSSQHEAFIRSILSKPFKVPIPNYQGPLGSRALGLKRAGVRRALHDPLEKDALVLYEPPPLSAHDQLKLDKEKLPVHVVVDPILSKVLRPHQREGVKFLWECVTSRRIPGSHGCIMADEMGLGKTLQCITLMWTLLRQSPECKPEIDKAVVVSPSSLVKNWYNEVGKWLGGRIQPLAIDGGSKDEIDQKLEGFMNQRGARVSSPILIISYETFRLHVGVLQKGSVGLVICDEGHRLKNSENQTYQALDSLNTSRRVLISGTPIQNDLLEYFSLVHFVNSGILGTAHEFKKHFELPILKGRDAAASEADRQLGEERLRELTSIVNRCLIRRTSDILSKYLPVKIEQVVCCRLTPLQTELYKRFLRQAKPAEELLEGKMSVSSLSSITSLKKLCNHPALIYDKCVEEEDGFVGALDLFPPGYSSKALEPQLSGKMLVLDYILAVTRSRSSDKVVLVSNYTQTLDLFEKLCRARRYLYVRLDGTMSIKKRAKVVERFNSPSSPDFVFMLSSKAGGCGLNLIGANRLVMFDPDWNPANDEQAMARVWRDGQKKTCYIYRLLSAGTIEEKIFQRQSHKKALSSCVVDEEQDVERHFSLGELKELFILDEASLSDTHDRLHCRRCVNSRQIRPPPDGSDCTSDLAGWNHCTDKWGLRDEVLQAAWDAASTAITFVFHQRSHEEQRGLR
Casp6 inh = human caspase-6 inhibitors, primary screen, biochemical, VEID-R110 fluorescence, single point, set 2. purified caspase-6, Z-VEID-R110 cleavage fluorescence. P55212. inhibition, % at 12.5 µM. hit rate 0.53% among 350,000. AID 686996, 2013;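 active = mean inhibition across replicates at least about 35%, with every replicate also reaching that limit, limit read from the data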;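 also: 0% = median of neutral control wells and 100% = no fluorescence left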
RAD52 anneal inh = RAD52 DNA annealing inhibitors, primary screen, biochemical, FRET, single point, set 2; DNA repair protein RAD52 homolog (Homo sapiens), P43351; recombinant RAD52 DNA annealing, FRET fluorescence; inhibition, % at 18.7 µM; hit rate 0.46% among 360,000;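 active = every replicate showing at least 50% inhibition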
Starred values were filed as active, the others as inactive; . = no result given; ! = a repeat was not active. Shown are actives, neighbours in structure and some others; about 1.2% of the full set was active somewhere.

SMILES | MLL AF4-AF9 inh | Glyco luc inh | RAD54 branch | Casp6 inh | RAD52 anneal inh
CCC(=O)N1C[C@H](C)[C@@H](OC)CN(C)C(=O)c2cc(NC(=O)NC(C)C)ccc2OC[C@@H]1C | -2.0 | . | 0.1 | 1.1 | -2.6
COc1cccc(NC(C(=O)Nc2cccc(C(C)=O)c2)c2ccccc2)c1 (centres undefined) | . | -2.7 | -8.2 | . | .
C=CCn1cc(C(=O)NCCCOC)c(=O)c2cc(S(=O)(=O)N(CC)CC)ccc21 | . | 1.6 | . | . | .
CCC(=O)c1ccc(N2CCN(C(=O)c3ccccc3)CC2)c(F)c1 | -2.7 | -3.0 | . | 88.4* | -9.0
O=C(C[C@@H]1C[C@H]2c3cc(NC(=O)Nc4ccccc4F)ccc3O[C@H]2[C@H](CO)O1)NC1CCCC1 | -4.5 | . | 3.2 | 99.0* | 6.2
COc1ccc2c3c([nH]c2c1)[C@H](CO)N(C(=O)Nc1cccc(F)c1)CC31CN(CC2CC2)C1 | 28.9* | . | . | -0.5 | 1.8
O=C(NNS(=O)(=O)c1ccc(F)cc1)c1ccccc1F | 0.5 | -0.4 | -0.5 | 46.0* | -9.8
c1ccc(CNc2nc(-c3cccnc3)nc3ccccc23)cc1 | 2.0 | 2.3 | -2.4 | 0.3 | -22.3
COc1cc(CN2C[C@@H]3N[C@H](C2)C3c2ccc(-c3cccc(OC)c3)cc2)cc(OC)c1 (some centres undefined) | 26.0*! | . | . | -5.3 | 59.4*
COc1ccccc1C1C2=C(N=c3s/c(=C/c4cccc(OCC(=O)O)c4)c(=O)n31)c1ccccc1CC2 (centres undefined) | 10.2 | -4.8 | . | 37.9* | -22.4
CN(C)C(=O)[C@@H]1[C@@H](CO)[C@@H]2Cn3c(cccc3=O)[C@@H]2N1C(=O)NC1CCCC1 | . | . | . | . | -7.6
CN1CCN(c2cc(CNC[C@H]3O[C@@H](n4cnc5c(=O)[nH]c(N)nc54)[C@H](O)[C@@H]3O)ccc2F)CC1 | -3.8 | -1.5 | -4.9 | 54.0* | 20.7
C[C@H](CO)N1C[C@H](C)[C@H](CN(C)C(=O)Nc2ccccc2)Oc2ccc(NC(=O)Nc3cccc4ccccc34)cc2CC1=O | 2.5 | . | -7.0 | -0.5 | 31.0
C[C@@H]1CCCCO[C@@H](CN(C)S(=O)(=O)c2ccc(F)cc2)[C@H](C)CN([C@H](C)CO)C(=O)c2cc(NC(=O)Nc3ccc(F)cc3)ccc2O1 | . | . | -11.0 | . | .
COc1ccc(NC(=O)Nc2ccc3c(c2)CC(=O)N([C@H](C)CO)C[C@@H](C)[C@@H](CN(C)C(=O)Nc2ccc(OC)cc2)O3)cc1 | 1.2 | . | -2.4 | -1.2 | 7.2
COc1ccc(NC(=O)c2ccccc2NC(=O)CN2CCCCCC2)cc1 | 28.4* | -4.6 | -8.8 | 1.5 | -2.1
CN1OC[C@@H]2CN(Cc3ccc4c(c3)OCO4)[C@H](c3ccc(N4CCCCC4)cc3)C[C@@H]21 | 32.8* | -2.5 | 7.5 | -0.5 | -92.1
CC1=CC(C)[C@H](/C=N/n2c(=O)[nH]c3c([nH]c4ccc(Br)cc43)c2=O)C(C)C1 (some centres undefined) | -5.3 | 37.5* | -6.7 | -2.7 | -27.3
CN1CCN(NC(=O)Nc2ccc(F)cc2)CC1 | -0.1 | 0.6 | -1.7 | 48.0* | 9.5
O=[N+]([O-])c1ccc(N2CCN(C(=S)NCc3ccc(Cl)cc3)CC2)cc1 | 33.6* | -4.6 | . | 6.5 | -18.6
CCn1c(C)c(C)c2cc(C(=O)NCCCN3CCCCC3)ccc21 | 10.7 | -7.3 | -0.9 | -68.6 | -6.9
COc1ccc(CNc2ncc(-c3ccc(F)cc3)n2C)cc1OC | 8.4 | -2.4 | 5.1 | 2.3 | 6.6
C[C@H](CO)N1C[C@H](C)[C@H](CN(C)C)Oc2c(NS(=O)(=O)c3cccs3)cccc2C1=O | -3.2 | . | 5.8 | 1.5 | 5.8
COc1ccc(NC(=O)Nc2ccc3c(c2)CC(=O)N([C@@H](C)CO)C[C@H](C)[C@H](CN(C)S(=O)(=O)c2ccc(F)cc2)O3)cc1 | 0.9 | . | 7.5 | 3.8 | -12.1
CC(=O)Nc1ccc(S(=O)(=O)NC2CC(=O)N(c3cccc(F)c3)C2)cc1 (centres undefined) | -0.6 | 0.8 | -1.8 | -2.0 | -6.4
SMILES | MLL AF4-AF9 inh | Glyco luc inh | RAD54 branch | Casp6 inh | RAD52 anneal inh
COc1cc(OC)c2ccc(=O)oc2c1C(CCN1CCN(c2ccccc2)CC1)c1ccc(N(C)C)cc1 (centres undefined) | 26.1* | 0.7 | -10.1 | 1.4 | -25.9
COc1ccc(C(=O)NNC(=O)c2ccncc2)cc1 | . | 3.8 | 1.1 | . | .
Cc1noc(C)c1NC(=O)Nc1cccc2c1O[C@H](CN(C)CC1CCCCC1)[C@@H](C)CN([C@@H](C)CO)C2=O | 1.4 | . | 5.5 | -3.6 | 8.4
CCOc1cc(/C=C/c2cccc[n+]2C)ccc1OCC(=O)Nc1ccc(C)cc1 | 4.8 | 3.5 | 14.1 | . | -5.3
O=C(C[C@@H]1CC[C@@H](NC(=O)C2CC2)[C@@H](CO)O1)NC1CCC1 | 0.0 | . | -5.5 | -0.3 | -6.2
CCCNC(=O)N1CC2(CN(Cc3cccc(F)c3)C2)c2c([nH]c3cc(OC)ccc23)[C@H]1CO | 25.9* | . | . | 1.5 | 13.2
O=C(N/N=C/C=C\c1ccco1)c1ccccn1 | -6.0 | 8.1 | . | 37.2* | -18.8
COCCN(C(=O)c1cc2c(s1)CCC2)c1c(N)n(CC(C)C)c(=O)[nH]c1=O | -1.3 | 0.9 | -12.0 | 52.3* | -19.3
C[C@@H]1CN([C@@H](C)CO)C(=O)Cc2cc(NC(=O)NC3CCCCC3)ccc2O[C@@H]1CN(C)S(=O)(=O)c1cn(C)cn1 | -10.0 | . | 3.0 | 2.4 | 20.7
O=C(O)c1ccccc1NS(=O)(=O)c1ccc(NN=Cc2cccc(Cl)c2)c([N+](=O)[O-])c1 | 1.4 | 1.6 | . | 62.4* | -3.0
c1ccc(CN2CCC(Nc3nc(-c4cccnc4)nc4ccccc34)CC2)cc1 | 9.5 | 39.6* | 46.0 | 7.6 | 27.6
COc1ccccc1-c1ccc(/C=C2/C=C(C)OC2=O)o1 | . | 1.8 | . | . | .
Cc1ccc(NC(=O)c2ocnc2C)cc1Cl | -38.1 | 1.0 | -0.8 | 58.6* | -8.8
Cc1ccc(N=C2C(=O)Nc3ccccc32)cc1 | -1.4 | 2.5 | -10.0 | . | 1.0
O=C(O)/C=C1\NC(=O)c2ccccc21 | . | 1.1 | -7.0 | . | .
COc1ccc(OC)c(CN2CCN(C(=O)c3cc(S(=O)(=O)Nc4ccccc4OC)ccc3C)CC2)c1 | 3.8 | 0.0 | 1.4 | 1.9 | -1.1
CN1c2ccc(C3=CCCCC3)cc2[C@@H]2[C@@H](CCN2S(=O)(=O)c2ccccc2)[C@@H]1CO | 7.7 | . | 8.9 | 0.1 | -7.9
COc1ccc2c(C)nc(Nc3nc(-c4ccccc4)cc(=O)[nH]3)nc2c1 | 0.5 | 94.2* | -0.8 | 1.6 | -16.2
COc1cc2c(cc1OC)-c1cc(Nc3ccc(C(=O)O)cc3)nc(=O)n1CC2 | -2.5 | 0.5 | -14.3 | 40.9* | -69.4

Bioassay records from PubChem BioAssay.
